# Source: PubChem
# Compounds with a hit are over-represented: about 4.2% of the library has one in this group of screens.
# PLK1 PBD block: qHTS for Inhibitors of PLK1-PDB (polo-like kinase 1 - polo-box domain): Primary Screen. hit rate 2.8% among 360,000. Plk1 PBD binding of FITC phosphopeptide, fluorescence polarization. Potency, µM, without a hit: max response, negative = inhibition, actives largely listed as inhibitors. Serine/threonine-protein kinase PLK1 (Homo sapiens), P53350; also: series mostly up to about 57 µM; nearly all actives have a fitted effect of over 65% in size
# Target sequence (P53350 whole entry, looked up, the tested form may be a part): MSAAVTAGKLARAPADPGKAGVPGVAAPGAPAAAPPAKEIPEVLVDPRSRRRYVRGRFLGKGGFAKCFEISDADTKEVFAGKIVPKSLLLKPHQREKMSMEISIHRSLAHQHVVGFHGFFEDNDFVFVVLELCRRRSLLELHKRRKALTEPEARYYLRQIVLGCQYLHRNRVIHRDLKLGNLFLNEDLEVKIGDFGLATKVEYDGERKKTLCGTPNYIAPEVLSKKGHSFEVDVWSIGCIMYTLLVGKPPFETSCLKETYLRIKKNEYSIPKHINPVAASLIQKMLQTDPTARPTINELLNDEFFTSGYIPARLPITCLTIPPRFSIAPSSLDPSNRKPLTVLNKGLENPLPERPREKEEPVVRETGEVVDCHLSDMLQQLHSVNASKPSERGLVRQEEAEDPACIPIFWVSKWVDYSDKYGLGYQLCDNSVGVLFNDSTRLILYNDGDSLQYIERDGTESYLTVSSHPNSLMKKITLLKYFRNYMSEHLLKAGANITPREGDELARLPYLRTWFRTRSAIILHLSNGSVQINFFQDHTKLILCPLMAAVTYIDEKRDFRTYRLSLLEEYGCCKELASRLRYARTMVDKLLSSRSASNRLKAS
# VDR inh: Inhibitors of the vitamin D receptor (VDR): qHTS; Vitamin D3 receptor (Homo sapiens), P11473; VDR-SRC2-3 peptide fluorescence polarization, 2 h; Potency, µM, without a hit: max response, negative = inhibition, most hits filed as inhibitors; hit rate 0.93% among 400,000; AID 504847, 2011
#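 Inhibition of the VDR/SRC2-3 peptide interaction is quantified by fluorescence polarization. Compounds (23 nl, pintool) incubate with the reagents for 2 hours at ambient room temperature.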
# 12-LOX inh: Primary qHTS assay for inhibitors of human arachidonate 12S-lipoxygenase (ALOX12): Round 2; purified 12hLO, xylenol orange hydroperoxide absorbance; Potency, µM (doses to about 108 µM), for inactives: at the top dose activity change, negative = inhibition, most hits filed as inhibitors; hit rate 1.1% among 580,000
#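 Purified human 12hLO (150 nM final) in 25 mM Hepes, 0.01% Triton X-100, pH 7.0 was preincubated 15 min at room temperature with compound. Then 40 uM arachidonic acid was added, 30 min. Hydroperoxide was read by Fe-XO absorbance ratio 573/405 nm.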
# Sfp inh: qHTS Assay for Inhibitors of Bacillus subtilis Sfp phosphopantetheinyl transferase (PPTase); AID 1490, 2009; Potency, µM, for inactives: largest response in the series, negative = inhibition, hits mostly inhibitors; hit rate 3.5% among 310,000; Biochemical Sfp PPTase activity, qHTS;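 also: the enzyme is Sfp with the accession as filed and its product quenches rhodamine fluorescence; 0% = enzyme reaction without inhibitor and -100% = no enzyme wells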
#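 Buffer: 50 mM Hepes-Na pH 7.6, 10 mM MgCl2, 0.01% Nonidet P-40, 0.01% BSA. Enzyme 15 nM, pre-exposed to compound 15 min; substrates then added and fluorescence change tracked over 30 min.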
# * = called active by the depositor; ? = inconclusive; . = not tested or not shown. Calls follow the shape of the dose curve; as a rule, active = well fitted curve in the direction sought with a large enough effect; inconclusive = small, poorly fitted or top-dose-only effect, or another doubt; inactive = no such curve, though single readings can be large; an effect the other way counts as inactive or inconclusive. Unless noted, % is scaled to controls: 0 for no effect and ±100 for the full control effect; potency is read from the fitted curve at half-maximal effect.
SMILES,PLK1 PBD block,VDR inh,12-LOX inh,Sfp inh
CCOC(=O)c1c(S(=O)(=O)Nc2ccc(C)cn2)c(C)n(C)c1C,21.2µM*,?,-8.7%,5.1%
CCC(=O)OCCNc1cc(Sc2nc3ccccc3[nH]2)c2nonc2c1[N+](=O)[O-],1.19µM*,?,?,17.8µM*
CCOC(=O)c1cnn(-c2cc(Oc3ccccc3C)ncn2)c1N,1.6%,6.7%,-0.3%,50.1µM*
CC(C)C(=O)N(c1ccc2oc(=O)sc2c1)S(=O)(=O)c1ccccc1,-10.9%,79.4µM*,?,17.8µM*
COc1ccc(C(=O)Nc2ccccc2C(=O)NC(Cc2c[nH]c3ccccc23)C(=O)O)cc1 (centres undefined),23.8µM*,-9.3%,14.1%,-26.1%
C[N+]1(CC[N+]2(C)CCCCC2)CCCCC1,.,.,3.98µM*,.
Cc1nc(NC(=O)CSc2nc(N)cc(N)n2)sc1C,-11.5%,-16.9%,-0.4%,10.0%
CC(C)(Oc1ccc(-c2ccco2)cc1)C(=O)O,.,.,.,35.5µM*
COc1ccc(CCNC(=O)/C=C/c2ccco2)cc1OC,-24.2%,-18.4%,?,44.7µM*
C/C(=N\N=c1/scc(C)n1Cc1ccco1)c1cccc([N+](=O)[O-])c1,-3.6%,-3.8%,-22.0%,?
Cc1cc(/C=N/n2cnnc2)c(C)n1-c1ccc(OCc2ccc(Cl)cc2Cl)cc1,-6.4%,2.3%,.,35.5µM*
CC(C)COc1cc(=O)n2c(c1C(=O)NCCCN1CCCCC1)CCCCC2,.,.,43.4%,.
O=C(/C=C/c1ccco1)NCC1CCCO1 (centres undefined),-12.9%,-5.8%,4.9%,-70.2%
COc1cc2c3c(c1)C(C)CC(C)(C)N3C(=O)C2=O (centres undefined),-17.9%,-25.8%,8.0%,22.7%
Cn1cnnc1CC1CCN(C(=O)Cc2ccccc2)CC1,.,.,1.7%,.
Cc1ccc(CN(C)C(=O)C2CCCN2C(=O)c2cccs2)o1 (centres undefined),-26.5%,-6.6%,5.1%,35.5µM*
CNC(=O)COc1ccc(Cl)c2cccnc12,-1.7%,10.8%,1.0%,?
O=C(NC(=S)Nc1cc(S(=O)(=O)N2CCOCC2)ccc1N1CCOCC1)c1ccco1,-9.0%,-7.4%,?,10.4%
CCn1c(C)nc2cc(C(=O)OC)ccc21,-12.8%,-5.3%,-7.7%,16.6%
COc1ccc(CCNc2nc(-c3sc(C)nc3C)cs2)cc1OC,-6.5%,-15.2%,?,44.7µM*
O=C(Nc1nc(=O)c2ccccc2s1)c1ccc(Cl)cc1,?,-14.5%,?,25.1µM*
CCCCN1C(=O)/C(=C/C=C2\Oc3ccccc3N2CC)SC1=S,51.8%,12.5%,-8.9%,-26.1%
Cc1noc(C)c1CS(=O)(=O)c1ccc([N+](=O)[O-])cc1,-5.6%,7.4%,4.0%,15.2%
COc1cccc(CNC(=O)c2nn(C)c3c2CS(=O)(=O)c2ccccc2-3)c1,.,4.7%,-18.0%,.
O=C1c2ccccc2C(=O)N1CCSc1ccccc1,26.7µM*,-2.2%,.,16.4%
SMILES,PLK1 PBD block,VDR inh,12-LOX inh,Sfp inh
COc1ccc([C@H]2CC(=O)C=C(c3cccc(Br)c3)C2)cc1,-2.9%,9.9%,-5.6%,.
CCC/C(O)=C1\C(=O)CC(C)(C)CC1=Nc1ccccc1O,13.4µM*,79.4µM*,-3.3%,8.6%
CCOC(=O)c1c(C)[nH]c(C(=O)COC(=O)COc2ccccc2C=O)c1C,18.9µM*,?,?,-10.0%
Cc1cc(OCC(=O)N2CCc3ccccc3C2)c(C)cc1Br,18.9µM*,-18.6%,134.9%,-14.4%
COC(=O)c1c(-c2cccnc2)csc1NC(=O)c1ccc2c(c1)OCO2,-28.8%,89.1µM*,340.4%,?
CCOC(=O)c1cccn1C1C(=O)N(Cc2ccc(C(F)(F)F)cc2)c2ccc(OC(F)(F)F)cc21 (centres undefined),.,.,-24.1%,.
